# Test results reported in PubChem BioAssay (NCATS).
# Results filed as inconclusive are left out. A number with no mark means an inactive call. The call rests on the fitted dose curve; in most records, active means well fitted inhibition curve with a large enough effect; inconclusive means small, poorly fitted or top-dose-only effect; inactive means flat fitted curve, though single readings scatter.
# Tested on: astro (control astrocytes)
# Experiment: Drug repurposing screens with cells derived from glioblastoma tumor samples (AID 1345199); further: nearly all actives have a fitted effect of over 40% in size
# Details: viability, ATP luminescence, 48 h; series mostly up to 45.9 µM; activity, negative = cell killing: at the top concentration
# Summary of the method: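 Four patient lines of CD133+ GBM neurospheres were screened at several concentrations; hits were retested in those lines plus three slower-growing GBM lines, using 48-hour treatment and ATP-based viability.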
# On the % scale 0 is the no-effect control and ±100 the full control effect.
row,Structure (SMILES),"activity, negative = cell killing"
1,Cc1c(I)c(=O)n(-c2ccccc2)n1C,-17.3%
2,NCC1CCC(C(=O)Oc2ccc(CCC(=O)O)cc2)CC1 (configuration not stated),-6.6%
3,Nc1ncnc(Nc2ccccc2)n1,-25.9%
4,Cc1cccc(C(=O)O)c1O,-13.7%
5,CC(C)NC[C@@H](O)COc1ccc(CC(N)=O)cc1,-2.73%
6,O=C(Cn1ccnc1[N+](=O)[O-])NCc1ccccc1,-2.05%
7,NC(=O)N[C@@H](CCC(=O)O)C(=O)O,-11.3%
8,CCN(CC)CCOC(=O)C(c1ccccc1)c1ccccc1,-12.1%
9,O=C1c2ccccc2S(=O)(=O)N1CCCCN1CCN(c2ncccn2)CC1,-19.3%
10,CCS(=O)(=O)CCn1c([N+](=O)[O-])cnc1C,-8.53% [at 21.2 µM]
11,O=C1CC[C@@H](C(=O)O)N1,-21.9%
12,CCN(CC)CCc1nc(-c2ccccc2)no1,-7.63% [at 21.2 µM]
13,O=C(CN1CCNCC1)NC1CCCCC1,-14.3%
14,C[N+]1(C)CCCC(OC(=O)C(O)(c2ccccc2)c2ccccc2)C1 (configuration not stated),-11.7% [at 21.2 µM]
15,NC(=O)NS(=O)(=O)c1ccc(N)cc1,-6.82%
16,CC(C)C[C@@H](N)C(=O)O,-2.46%
17,O=C(NCC(O)CO)c1c(I)c(C(=O)NCC(O)CO)c(I)c(N(CCO)C(=O)CO)c1I (configuration not stated),-3.8% [at 21.2 µM]
18,O=C(O)c1ccccc1C(=O)Nc1ccc(S(=O)(=O)Nc2nccs2)cc1,-5.41%
19,NS(=O)(=O)c1cc2c(cc1C(F)(F)F)NCNS2(=O)=O,-3.11% [at 21.2 µM]

row,Structure (SMILES),"activity, negative = cell killing"
1,O=C(O)CCCc1ccccc1,-13.1%
2,O=C(Cn1ccnc1[N+](=O)[O-])NCCO,-6.57%
3,COc1ccc(NS(=O)(=O)c2ccc(N)cc2)nn1,-12.9% [at 21.2 µM]
4,COCC(=O)Nc1c(I)c(C(=O)NCC(O)CO)c(I)c(C(=O)N(C)CC(O)CO)c1I (configuration not stated),-11.2% [at 21.2 µM]
5,C=CCSCC1Nc2cc(Cl)c(S(N)(=O)=O)cc2S(=O)(=O)N1 (configuration not stated),-0.947%
6,NC(=O)NC1NC(=O)NC1=O (configuration not stated),0.775% [at 21.2 µM]
7,CC(=O)NCc1c(I)c(NC(C)=O)c(I)c(C(=O)O)c1I,-7.62%
8,CCN[C@H]1CN(CCCOC)S(=O)(=O)c2sc(S(N)(=O)=O)cc21,-11.9% [at 21.2 µM]
9,O=C(/C=C/c1ccccc1)OCc1ccccc1,-4.12%
10,CC(C)CCOC(=O)c1ccc(N(C)C)cc1,-17.1%
11,NNC(=O)CP(=O)(c1ccccc1)c1ccccc1,-11.7%
12,Cc1[nH]c(C)c(Cl)c(=O)c1Cl,-6.37%
13,COc1ccccc1OC(=O)Oc1ccccc1OC,-5.75%
14,CC(=O)SC[C@@H](Cc1ccccc1)C(=O)NCC(=O)OCc1ccccc1,-11.6% [at 21.2 µM]
15,O=C(O)c1cc(=O)c2ccccc2o1,-16.2%
16,CCOC(N)=O,-9.05%
17,CCCNC(C)C(=O)Nc1c(C)csc1C(=O)OC (configuration not stated),-11.1% [at 21.2 µM]
18,C/C=C1\[C@H]2C=C(C)C[C@]1(N)c1ccc(=O)[nH]c1C2,-10.8%
